The sample as a whole holds a higher share of hits than the screen did.
HT1080 IDH1KD tx = toxicity to HT-1080 IDH1 knockdown cells (counter line); HT-1080 IDH1 knockdown viability, ATP luminescence, 48 h; Potency, µM (highest dose often 46.1 µM), without a hit: at the highest dose activity, negative = toxicity, most hits filed as cytotoxic; 360,000 tested, 2% active;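 also: potency is read from the fitted curve at half-maximal effect; 0% = DMSO wells and -100% = cell-free medium wells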
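% activity derives from luminescence (CellTiter-Glo), normalised to DMSO and no-cell wells. HT-1080-IDH1KD cells, 750/well, had 48 h compound exposure at 37 °C.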
TDP1 cell noCPT = qHTS for Inhibitors of human tyrosyl-DNA phosphodiesterase 1 (TDP1): qHTS in cells in absence of CPT. DT40 Tdp1-/- hTDP1 cells, no CPT, ATP luminescence, 48 h. Potency, µM (titrated, usually from 46.2 µM), for the others: at the top dose activity change, negative = growth inhibition, most hits filed as inhibitors. 420,000 tested, 15% active. AID 686978, 2013; also: potency is read from the fitted curve at half-maximal effect; nearly all actives have a fitted effect of over 55% in size
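Chicken DT40 Tdp1-/- cells stably complemented with human TDP1 were seeded at 400 cells/well with DMSO in place of 20 nM camptothecin. After compound pinning, cells grew at least 48 hr at 37 °C; viability read by CellTiter-Glo luminescence.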
HT1080-NT tox = kills 2HG-producing HT-1080-NT fibrosarcoma cells; HT-1080-NT fibrosarcoma viability, CellTiter-Glo ATP luminescence, 48 h; Potency, µM (titrated, usually from 46.1 µM), inactives show at the top dose activity, negative = less viability, actives largely listed as cytotoxic; 360,000 tested, 1.6% active; AID 686970;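 also: NT is the 2HG producing partner of a matched IDH1 knockdown line; potency is read from the fitted curve at half-maximal effect; 0% = DMSO-treated cells and -100% = media-only wells without cells; nearly all actives have a fitted effect of over 55% in size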
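Read-out is CellTiter-Glo luminescence after 10 minutes at room temperature, following 48 hours' compound treatment of HT-1080-NT cells (750 cells/well, RPMI, 5% FBS, 37 degrees C).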
TDP1 cell CPT = DT40-hTDP1 cell growth loss with CPT | Potency, µM (top dose mostly 46.2 µM), inactives show at the top dose activity change, negative = growth inhibition, hits mostly inhibitors | AID 686979 | chicken DT40 Tdp1-/-;hTDP1 cells + 20 nM CPT, ATP luminescence, 48 h | 420,000 tested, 12% active; also: potency is read from the fitted curve at half-maximal effect; nearly all actives have a fitted effect of over 55% in size
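Chicken DT40 Tdp1-/- cells stably complemented with human TDP1 were seeded at 400 cells/well in medium containing 20 nM camptothecin, exposed to pin-transferred compounds, and grown at 37 °C for at least 48 hr. Viability was read as ATP luminescence.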
IL-1B inflam inh = blocks inflammasome-driven IL-1 beta release. THP-1 LPS/ATP IL-1B secretion, AlphaLISA, 16 h; active compounds read low. 360,000 tested, 4.7% active. AID 743279. activity change, % at 57.5 µM; in the data active = activity change below about -50%; inconclusive = mostly about -30% to -49%
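Secreted IL-1B measured by AlphaLISA bead assay after 16 h compound exposure of THP-1 cells; compounds (final up to 57.5 uM) added 1 h before LPS (250 ng/mL) and ATP (1.25 mM) stimulation; lower signal means less secretion.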
ALOX12 inh = blocks human arachidonate 12S-lipoxygenase | P18054 | purified 12hLO, xylenol orange hydroperoxide absorbance | Potency, µM (series often up to 108 µM), inactives show at the top dose activity change, negative = inhibition, most hits filed as inhibitors | 580,000 tested, 1.1% active | AID 1671190; also: potency is read from the fitted curve at half-maximal effect
Target sequence (P18054 whole entry, looked up): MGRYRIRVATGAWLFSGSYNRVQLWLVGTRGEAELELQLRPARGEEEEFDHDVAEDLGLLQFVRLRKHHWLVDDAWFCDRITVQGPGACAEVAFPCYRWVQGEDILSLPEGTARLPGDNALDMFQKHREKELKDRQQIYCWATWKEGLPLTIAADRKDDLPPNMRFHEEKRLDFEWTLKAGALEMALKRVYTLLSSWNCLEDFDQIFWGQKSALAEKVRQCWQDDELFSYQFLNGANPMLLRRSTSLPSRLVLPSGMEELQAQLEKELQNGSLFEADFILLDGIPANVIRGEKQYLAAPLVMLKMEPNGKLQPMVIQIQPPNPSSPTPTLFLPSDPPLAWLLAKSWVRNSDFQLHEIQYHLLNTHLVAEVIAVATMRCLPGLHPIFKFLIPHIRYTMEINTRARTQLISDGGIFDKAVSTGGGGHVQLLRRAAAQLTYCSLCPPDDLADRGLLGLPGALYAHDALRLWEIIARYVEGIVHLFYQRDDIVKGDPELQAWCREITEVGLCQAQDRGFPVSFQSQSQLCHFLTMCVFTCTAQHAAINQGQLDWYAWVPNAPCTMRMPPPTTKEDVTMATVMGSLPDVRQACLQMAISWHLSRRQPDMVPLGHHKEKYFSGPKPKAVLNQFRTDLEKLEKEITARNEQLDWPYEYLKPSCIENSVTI
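Hydroperoxide product was detected by ferrous iron/xylenol orange as the 573 to 405 nm absorbance ratio. Arachidonic acid at 40 uM (final) was turned over for 30 min at room temperature by 150 nM human 12hLO, pH 7.0 Hepes buffer, after 15 min compound preincubation.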
Numbers without * were called inactive; ? = inconclusive; . = no result given; [ ] = remark or other dose. Unless noted, calls follow the shape of the dose curve; as a rule, active = well fitted curve in the direction sought with a large enough effect; inconclusive = small, poorly fitted or top-dose-only effect, or another doubt; inactive = no such curve, though single readings can be large; an effect the other way counts as inactive or inconclusive. Unless noted, % is scaled to controls: 0 for no effect and ±100 for the full control effect.

SMILES	HT1080 IDH1KD tx	TDP1 cell noCPT	HT1080-NT tox	TDP1 cell CPT	IL-1B inflam inh	ALOX12 inh
COc1ccc(NS(=O)(=O)c2ccc3c(c2)CC(C)N3C(=O)C2CCC2)cc1OC (centres undefined)	.	0.65µM*	.	1µM*	.	-1%
CCOc1ccc(NS(=O)(=O)c2cc(OC)ccc2OC)cc1	?	?	-2%	-18%	14	4%[57.4 µM]
CC1=CC(C)(C)N(S(=O)(=O)c2ccc(F)cc2)c2ccccc21	?	?	11µM*	26µM*	64	0%
Cc1ccc(SCCCCN2CCNCC2)cc1	-17%	?	-20%	21µM*	-1	?
COc1ccc(-c2csc3ncnc(N4CCN(S(=O)(=O)c5cccc(Br)c5)CC4)c23)cc1	0%	9.2µM*	7%	23µM*	3	-2%
COC(=O)c1cc(-c2cnn(C)c2C)nc2ccccc12	.	.	.	.	.	-17%
CCN(CC)c1ccc(NC(=O)CN2CCN(c3ccccc3OC)CC2)cc1	.	16µM*	.	21µM*	.	-26%
CCc1c(C)sc2c1CCN(C(=O)Nc1ccccc1C(=O)OC)C2c1ccc(OC)cc1 (centres undefined)	.	?	.	?	.	-15%
CC1CCCC(C)N1C(=O)CSc1nnc(COc2ccccc2)n1-c1ccccc1 (centres undefined)	-1%	21µM*	-19%	?	-22	8%
Cc1ccc(C(C[N+](=O)[O-])c2c(-c3ccccc3O)[nH][nH]c2=O)cc1 (centres undefined)	9.2µM*	2.9µM*	?	3.3µM*	-102*	40µM*
Cc1cc(C)nc(SC2CC(=O)N(c3ccc(Cl)cc3)C2=O)n1 (centres undefined)	1%	21µM*	6%	?	15	-1%
CN1CCC2(C1)CN(Cc1ccccc1)c1ccc(C(=O)NCc3cccs3)cc12 (centres undefined)	.	.	.	.	.	-8%[176 µM]
Cc1ccc(Cl)cc1N1CCN(C(c2cccnc2)c2nnnn2C2CCCCC2)CC1 (centres undefined)	-5%	?	12%	?	-53*	9%
CSc1ccc(C(=O)C2CCCN(S(=O)(=O)N(C)C)C2)cc1 (centres undefined)	-7%	?	-6%	7%	-6	5%
N#Cc1cccc(OCCCN2CCC(C(O)(c3ccccc3)c3ccccc3)CC2)c1	?	16µM*	?	?	-57*	?
CCN1c2cc(C(=O)NC3CCCCCC3)ccc2C(=O)N2CCCCC21 (centres undefined)	.	.	.	.	.	10%
CCC(=O)Nc1cccc(-n2nnnc2SCC(=O)c2ccc(C)c(C)c2)c1	?	?	-8%	?	-92*	0%
c1ccc(CNc2nc3ccccc3[nH]2)cc1	-2%[9.24 µM]	18µM*	?	?	-60*	11%
CC(C)(C)OC(=O)N1Cc2ccccc2C[C@H]1C(=O)NCC(=O)Nc1ccc2c(c1)OCO2	.	.	.	.	.	7%
Cn1c(=O)n(Cc2ccc(F)cc2)c(=O)c2c1nc1n2CCCN1Cc1ccccc1	-3%[9.24 µM]	23µM*	2%	?	?	-2%
Cc1ccsc1C(=O)NCCn1c(C)cnc1C1CCC1	.	.	.	.	.	15%
CCN1C(=O)[C@H]2[C@@H](c3ccc(C(F)(F)F)cc3)N[C@]3(CCCN(Cc4ccccc4)C3=O)[C@H]2C1=O	-3%	16µM*	-10%	21µM*	-20	-24%
Oc1cc2c(cc1O)[C@@H](c1ccccc1)CNCC2	?	?	?	?	17	?
CCn1c(=O)c2c(cc(C)n2C)n(CC(=O)Nc2c(C)cccc2C)c1=O	.	.	.	.	.	56%
C[C@H]1COC(=O)[C@H](Cc2ccc(F)cc2)CC/C=C/C[C@@H](CC(=O)N[C@@H](CO)Cc2ccccc2)C(=O)N1	0%	16µM*	0%	12µM*	-1	?
SMILES	HT1080 IDH1KD tx	TDP1 cell noCPT	HT1080-NT tox	TDP1 cell CPT	IL-1B inflam inh	ALOX12 inh
Cc1cccc(OCC(=O)N2CCC3(CC2)NC(=O)N(Cc2ccccc2)C3=O)c1	.	.	.	.	.	-7%
O=C(CC(c1ccccc1)c1ccccc1)N1CCN(C/C=C/c2ccccc2)CC1	.	.	.	.	.	-16%
Cc1ccc(OCCCSc2nc(-c3ccc(C(C)(C)C)cc3)nc3cc(=O)[nH]n23)cc1C	.	26µM*	.	?	.	-1%
COc1cc(/C=C/C(=O)c2ccc3c(c2)OCCO3)cc(OC)c1OC	?	?	-11%	?	-94*	1%
CCOc1ccc(CCNC(=O)c2ccc3c(c2)N(Cc2ccc(C)cc2)CCS3)cc1	.	?	.	18µM*	.	-14%
OC(CC#CCN1CCCCCC1)(c1ccccc1)c1ccc(-c2ccccc2)cc1 (centres undefined)	.	.	.	.	.	18µM*
Cc1cc(=O)[nH]c(N/N=C/c2c(C)oc3ccccc23)n1	19%	?	12%	12µM*	0	?
Cc1cc(Cl)c2[nH]ncc2n1	.	.	.	.	.	10%
COc1ccc(/C=C2\SC(=O)N(CCNC(=O)CCS(=O)(=O)c3ccc(C)cc3)C2=O)cc1	-7%	21µM*	-3%	13µM*	-12	-6%
CCN(Cc1ccc(OC)cc1)c1ccc(-c2nc(-c3ccncc3)no2)cc1[N+](=O)[O-]	.	?	.	?	.	-3%
O=[N+]([O-])c1cccc(Cl)c1N1CCOCC1	15%	-26%	8%	?	11	0%
CC(=O)Nc1sc2c(c1-c1nc3ccccc3s1)CN(C(C)C)CC2	.	.	.	.	.	-26%
Cc1nc(Cl)sc1C(=O)Nc1cccc(Cl)c1C	0%	?	1%	?	-96*	1%
C[C@@H](N)C(=O)N1CCC(C(=O)Nc2cccc(-c3cccc(Cl)c3)c2)CC1	.	.	.	.	.	16%
Cc1cc(C=O)c(C)n1-c1ccc(N2CCOCC2)cc1	-10%	?	-2%	?	?	0%
COc1ccc(-c2csc(NC(=O)c3ccccc3NS(=O)(=O)c3ccc(F)c(F)c3)n2)cc1	1.6µM*	2.6µM*	?	2.3µM*	-68*	?
N#Cc1ccc(CS(=O)(=O)Cc2cccc(F)c2)cc1	.	.	.	.	.	-26%
O=c1c(S(=O)(=O)c2ccc(Cl)cc2)cn(Cc2ccccc2F)c2ccc(F)cc12	-4%	23µM*	-19%	?	-12	-8%

Screening results as filed in PubChem BioAssay.
